The source of these data is PubChem BioAssay.

This test is described as follows: survival rescue of mitochondrial mutant cells in low glucose, primary screen, MELAS cybrids, Rieske KO mouse fibroblasts, CellTiter-Glo (AID 1508586).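 Also: test concentration not given here; z relative to plate mean and SD of compound and empty wells.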 Particulars: Rieske KO mouse fibroblast survival, CellTiter-Glo 72 h.
As for `CN1CCCC1CCNC(=O)c1cc(-c2ccccc2)cc(S(=O)(=O)N2CCSCC2)c1` (stereo not given), the z-score was -0.0913.

On to `CCOC(=O)N1CCC(NC2CCc3c(c(C(=O)N(C)C)nn3Cc3ccccc3)C2)CC1` (stereo not given), for which the z-score was 0.468.

`COC(=O)CN1C(=O)N(CCc2ccccc2)C2(CCN(Cc3ccc4c(c3)OCCO4)CC2)C1=O`: the z-score was -0.109.

As for `C[C@@H](NC(=O)N[C@H]1C[C@H]2C(=O)N[C@H](Cc3ccc(O)cc3)C(=O)N2C1)c1ccccc1`, the z-score is -0.613.

With `COC(=O)c1c(NC(=O)C2CCC2)c2cc(NC3CCSCC3)cnc2n1CCc1ccccn1`, the z-score was -0.308.

For `CCOC(=O)c1nn(CCc2ccccc2)c2c1CN(C(=O)CCc1nc3ccccc3s1)CC2`, the z-score is 0.0715.

In the case of `CN1CC(=O)N2CCN(C(=O)NCc3ccccc3)C[C@@H]2C1=O`, the z-score was -0.297.

`Cc1ccn2cc(C(=O)N3CCc4c(cc(-c5ccc(OC(F)(F)F)cc5)c(=O)n4C)C3)nc2c1`: the z-score is -0.543.

As to `CC1=C(CCN2CCC3(CC2)C(=O)N(C(C)C)C(=O)N3C)C(C)(C)CCC1`, the z-score was -0.31.

Turning to `CCn1nc(C(=O)N2CCCC2)c2c1CCC(NCCC1=CCCCC1)C2` (stereo not given), the z-score is -0.76.

In the case of `COCCN1C(=O)N(C(C)C)C(=O)C12CCN(Cc1c(F)cccc1Cl)CC2`, the z-score was -0.375.

`COc1ccc(C(=O)N2CCN3C(=O)[C@H](COCc4ccccc4)NC(=O)[C@H]3C2)cc1`: the z-score was -0.655.

Regarding `O=C1N[C@@H](Cc2ccccc2)C(=O)N2CCN(C(=O)c3cccs3)C[C@H]12`, the z-score was -0.046.

In the case of `COC(=O)c1c(NC(=O)c2cccnc2)c2cc(NCc3ccc4c(c3)CCO4)cnc2n1CC(C)C`, the z-score stood at 3.72.

In the case of `CC(C)/C=C/CNc1cc(C(=O)NCc2cn3ccccc3n2)cc(S(=O)(=O)NC(C)C)c1`, the z-score is -0.726.
